# Measurements: the supplement of paper PMC11001985
# Compound: C#CCNC(=O)CCSSCCC(=O)NCCc1ccc(C=O)c(C=O)c1
# Experiment: lysine labeling ratio R10:1 (500 µM / 50 µM probe), SILAC-ABPP in living cells; higher = lower intrinsic lysine reactivity toward the probe, active = 2 or less
# Conditions: HeLa; probe concentrations 500 vs 50 µM
# How it was run: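 The two probe levels, 50 µM and 500 µM, of an alkyne-tagged, disulfide-linked lysine probe were applied to living light and heavy SILAC HeLa cells in PBS at room temperature, and the labels were run in both forward and reverse orientation. Mixed lysates underwent biotin-azide click chemistry, trypsin digestion, neutravidin capture, DTT release and alkylation before LC-MS/MS on a TIMS-TOF Pro. R is the filtered median high-probe/low-probe MS1 peptide ratio for each lysine, summarised as the median over forward and reverse replicates. Nothing above 20 is reported; such values are set to 20.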
# Sequence of UniProt P26639 (P26639 whole entry): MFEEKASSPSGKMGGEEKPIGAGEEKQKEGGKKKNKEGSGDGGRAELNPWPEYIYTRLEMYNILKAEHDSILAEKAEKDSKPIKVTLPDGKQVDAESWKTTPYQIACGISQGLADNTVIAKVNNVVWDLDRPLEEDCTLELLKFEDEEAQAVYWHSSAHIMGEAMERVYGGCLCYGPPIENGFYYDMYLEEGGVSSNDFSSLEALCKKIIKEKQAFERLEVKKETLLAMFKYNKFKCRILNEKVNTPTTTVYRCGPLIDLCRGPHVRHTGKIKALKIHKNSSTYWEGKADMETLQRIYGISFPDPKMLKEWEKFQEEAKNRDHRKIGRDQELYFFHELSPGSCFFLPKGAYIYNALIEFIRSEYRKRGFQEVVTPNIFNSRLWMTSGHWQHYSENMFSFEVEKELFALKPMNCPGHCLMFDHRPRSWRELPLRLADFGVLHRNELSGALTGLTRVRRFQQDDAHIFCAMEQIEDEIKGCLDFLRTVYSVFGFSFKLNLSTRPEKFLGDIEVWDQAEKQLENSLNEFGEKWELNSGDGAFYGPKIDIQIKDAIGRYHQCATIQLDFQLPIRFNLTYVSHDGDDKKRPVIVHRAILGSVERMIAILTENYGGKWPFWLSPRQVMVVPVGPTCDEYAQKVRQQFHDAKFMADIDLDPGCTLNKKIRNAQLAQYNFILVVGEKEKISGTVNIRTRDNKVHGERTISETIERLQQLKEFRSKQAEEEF
# Sequence of UniProt P21333 (P21333 whole entry): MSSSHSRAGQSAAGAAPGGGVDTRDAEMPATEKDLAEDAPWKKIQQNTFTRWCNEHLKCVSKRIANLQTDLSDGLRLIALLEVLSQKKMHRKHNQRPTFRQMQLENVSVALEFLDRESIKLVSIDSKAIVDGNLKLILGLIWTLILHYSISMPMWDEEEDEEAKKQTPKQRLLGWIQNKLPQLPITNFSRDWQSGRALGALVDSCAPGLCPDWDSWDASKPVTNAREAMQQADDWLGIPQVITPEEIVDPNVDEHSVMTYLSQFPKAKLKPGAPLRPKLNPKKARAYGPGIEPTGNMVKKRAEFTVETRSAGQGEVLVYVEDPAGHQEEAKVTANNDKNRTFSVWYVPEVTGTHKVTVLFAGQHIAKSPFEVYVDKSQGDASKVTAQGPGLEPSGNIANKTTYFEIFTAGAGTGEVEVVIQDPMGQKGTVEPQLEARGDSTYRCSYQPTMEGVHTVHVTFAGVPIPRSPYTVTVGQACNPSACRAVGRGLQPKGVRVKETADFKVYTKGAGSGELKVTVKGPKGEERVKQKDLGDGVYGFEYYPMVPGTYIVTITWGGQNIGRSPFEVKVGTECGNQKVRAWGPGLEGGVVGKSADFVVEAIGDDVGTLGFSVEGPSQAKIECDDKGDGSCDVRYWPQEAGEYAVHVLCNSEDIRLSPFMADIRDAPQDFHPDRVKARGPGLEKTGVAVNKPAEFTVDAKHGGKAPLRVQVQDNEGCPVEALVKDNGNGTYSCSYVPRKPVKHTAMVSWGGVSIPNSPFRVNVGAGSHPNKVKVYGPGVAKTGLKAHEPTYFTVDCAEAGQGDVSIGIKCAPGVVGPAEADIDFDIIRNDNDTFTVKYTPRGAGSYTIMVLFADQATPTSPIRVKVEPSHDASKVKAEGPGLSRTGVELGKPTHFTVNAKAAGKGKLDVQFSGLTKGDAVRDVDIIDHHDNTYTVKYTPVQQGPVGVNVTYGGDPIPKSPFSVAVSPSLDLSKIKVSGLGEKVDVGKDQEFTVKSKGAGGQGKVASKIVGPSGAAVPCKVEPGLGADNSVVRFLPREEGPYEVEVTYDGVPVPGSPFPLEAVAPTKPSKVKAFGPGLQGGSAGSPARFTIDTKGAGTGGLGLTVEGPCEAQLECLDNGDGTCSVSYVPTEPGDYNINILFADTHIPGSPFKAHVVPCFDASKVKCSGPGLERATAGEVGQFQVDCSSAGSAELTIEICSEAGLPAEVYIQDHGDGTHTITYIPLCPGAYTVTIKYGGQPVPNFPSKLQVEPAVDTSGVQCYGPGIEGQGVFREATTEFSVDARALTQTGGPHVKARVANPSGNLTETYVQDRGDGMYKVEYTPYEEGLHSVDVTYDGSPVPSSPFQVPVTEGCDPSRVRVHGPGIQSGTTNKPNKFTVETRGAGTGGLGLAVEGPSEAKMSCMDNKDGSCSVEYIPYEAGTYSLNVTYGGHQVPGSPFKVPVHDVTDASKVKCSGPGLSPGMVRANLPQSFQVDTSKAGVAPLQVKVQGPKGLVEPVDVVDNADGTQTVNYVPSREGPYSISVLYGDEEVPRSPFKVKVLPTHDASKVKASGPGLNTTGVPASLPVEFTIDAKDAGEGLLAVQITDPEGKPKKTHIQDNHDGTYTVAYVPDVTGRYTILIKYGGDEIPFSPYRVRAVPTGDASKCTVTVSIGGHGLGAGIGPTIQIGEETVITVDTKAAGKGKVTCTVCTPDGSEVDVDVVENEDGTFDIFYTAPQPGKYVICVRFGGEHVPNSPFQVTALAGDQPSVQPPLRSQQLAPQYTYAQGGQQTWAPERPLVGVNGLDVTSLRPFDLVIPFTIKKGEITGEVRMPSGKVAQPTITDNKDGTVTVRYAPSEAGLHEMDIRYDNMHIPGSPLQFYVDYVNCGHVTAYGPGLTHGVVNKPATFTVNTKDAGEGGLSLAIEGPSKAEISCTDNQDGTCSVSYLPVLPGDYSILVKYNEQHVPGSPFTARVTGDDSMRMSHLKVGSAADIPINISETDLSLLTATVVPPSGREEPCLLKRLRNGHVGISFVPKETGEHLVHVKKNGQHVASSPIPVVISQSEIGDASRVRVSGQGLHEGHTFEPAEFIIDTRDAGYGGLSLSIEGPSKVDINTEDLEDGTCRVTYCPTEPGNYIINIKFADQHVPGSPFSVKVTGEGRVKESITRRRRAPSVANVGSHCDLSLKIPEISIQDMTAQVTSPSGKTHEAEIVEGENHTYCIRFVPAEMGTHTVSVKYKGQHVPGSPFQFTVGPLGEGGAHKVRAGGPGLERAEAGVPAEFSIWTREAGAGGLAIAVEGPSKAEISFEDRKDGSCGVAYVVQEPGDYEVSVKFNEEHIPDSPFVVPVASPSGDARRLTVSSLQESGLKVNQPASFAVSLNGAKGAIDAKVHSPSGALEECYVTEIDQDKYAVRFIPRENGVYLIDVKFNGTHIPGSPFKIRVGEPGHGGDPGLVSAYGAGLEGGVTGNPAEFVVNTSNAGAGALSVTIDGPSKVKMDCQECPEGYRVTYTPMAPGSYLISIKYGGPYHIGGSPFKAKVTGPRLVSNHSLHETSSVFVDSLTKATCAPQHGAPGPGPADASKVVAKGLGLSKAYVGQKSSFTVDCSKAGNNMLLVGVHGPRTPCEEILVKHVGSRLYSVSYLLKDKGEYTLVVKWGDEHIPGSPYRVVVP
# Sequence of UniProt P50991 (P50991 whole entry): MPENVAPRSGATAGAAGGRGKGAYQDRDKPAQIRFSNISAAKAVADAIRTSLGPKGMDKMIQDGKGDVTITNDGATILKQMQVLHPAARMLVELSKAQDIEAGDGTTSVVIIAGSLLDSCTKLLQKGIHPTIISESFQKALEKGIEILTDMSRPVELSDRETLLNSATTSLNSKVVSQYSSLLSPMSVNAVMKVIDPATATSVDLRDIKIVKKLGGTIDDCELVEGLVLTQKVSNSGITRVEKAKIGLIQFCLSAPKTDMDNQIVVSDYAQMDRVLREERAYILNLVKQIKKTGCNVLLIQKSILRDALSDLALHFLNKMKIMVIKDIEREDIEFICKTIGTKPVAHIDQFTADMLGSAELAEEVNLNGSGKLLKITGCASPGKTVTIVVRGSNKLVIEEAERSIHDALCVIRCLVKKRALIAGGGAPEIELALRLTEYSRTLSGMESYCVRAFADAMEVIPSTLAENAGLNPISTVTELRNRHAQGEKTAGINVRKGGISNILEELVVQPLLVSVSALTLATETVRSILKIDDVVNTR
# Sequence of UniProt Q14151 (Q14151 whole entry): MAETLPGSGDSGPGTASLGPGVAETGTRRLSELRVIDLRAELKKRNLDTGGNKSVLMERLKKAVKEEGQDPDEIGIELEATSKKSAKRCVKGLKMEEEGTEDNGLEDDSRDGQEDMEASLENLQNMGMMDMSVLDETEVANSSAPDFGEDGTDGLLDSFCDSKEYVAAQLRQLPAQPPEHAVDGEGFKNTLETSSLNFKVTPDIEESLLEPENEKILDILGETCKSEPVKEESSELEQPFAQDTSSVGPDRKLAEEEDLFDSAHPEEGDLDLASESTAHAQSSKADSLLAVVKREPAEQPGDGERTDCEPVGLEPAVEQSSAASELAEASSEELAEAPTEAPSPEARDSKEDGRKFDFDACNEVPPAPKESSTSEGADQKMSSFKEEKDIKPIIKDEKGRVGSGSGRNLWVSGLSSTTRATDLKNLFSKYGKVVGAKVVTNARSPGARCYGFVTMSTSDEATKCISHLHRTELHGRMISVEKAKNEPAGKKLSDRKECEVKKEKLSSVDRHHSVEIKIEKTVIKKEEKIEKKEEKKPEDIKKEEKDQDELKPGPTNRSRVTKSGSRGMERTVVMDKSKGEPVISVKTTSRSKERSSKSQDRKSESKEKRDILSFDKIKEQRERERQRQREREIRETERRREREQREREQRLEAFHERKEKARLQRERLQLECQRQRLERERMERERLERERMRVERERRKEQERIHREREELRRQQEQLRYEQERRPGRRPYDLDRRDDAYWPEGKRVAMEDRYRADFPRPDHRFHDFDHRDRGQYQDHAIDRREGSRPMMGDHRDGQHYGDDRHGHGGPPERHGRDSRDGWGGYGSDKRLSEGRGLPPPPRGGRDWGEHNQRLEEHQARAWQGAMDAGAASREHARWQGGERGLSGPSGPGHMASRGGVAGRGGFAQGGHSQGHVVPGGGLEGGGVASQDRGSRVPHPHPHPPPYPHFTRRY
row,Target,lysine labeling ratio R10:1
1,UniProt P26639 (lysine site: K694),1.36 (active)
2,SAFB2 (lysine site: K829) (UniProt Q14151),1.92 (active)
3,UniProt P62854 (lysine site: K113),7.15 (inactive)
4,CCT4 (lysine site: K489) (UniProt P50991),2.21 (inactive)
5,UniProt P60866 (lysine site: K8),2.33 (inactive)
6,FLNA (lysine site: K1491) (UniProt P21333),2.1 (inactive)
